PubChem BioAssay AID933 (National Center for Advancing Translational Sciences (NCATS), 2007)
Records with an inconclusive call do not appear. A call without a number means that no potency is given here. Activity calls are given as the source filed them. Calls follow the shape of the dose curve; as a rule, active = well fitted activation curve with a large enough effect in the signal ratio, with a control signal flat; inconclusive = small, poorly fitted or top-dose-only effect, or a change in a side signal; inactive = flat fitted curve, though single readings scatter; the % refers to the signal ratio.

The compounds below were run against Thyrotropin receptor (Homo sapiens) (UniProt P16473) (assay: Secondary Concentration-Response Assay for Agonists of the Thyroid Stimulating Hormone Receptor: HTRF Activity Detection). Settings: HEK293-TSHR cells, cAMP HTRF ratio, 30 min; series mostly up to 91.7 µM.
Chain of Thyrotropin receptor (Homo sapiens) (P16473 whole entry, looked up): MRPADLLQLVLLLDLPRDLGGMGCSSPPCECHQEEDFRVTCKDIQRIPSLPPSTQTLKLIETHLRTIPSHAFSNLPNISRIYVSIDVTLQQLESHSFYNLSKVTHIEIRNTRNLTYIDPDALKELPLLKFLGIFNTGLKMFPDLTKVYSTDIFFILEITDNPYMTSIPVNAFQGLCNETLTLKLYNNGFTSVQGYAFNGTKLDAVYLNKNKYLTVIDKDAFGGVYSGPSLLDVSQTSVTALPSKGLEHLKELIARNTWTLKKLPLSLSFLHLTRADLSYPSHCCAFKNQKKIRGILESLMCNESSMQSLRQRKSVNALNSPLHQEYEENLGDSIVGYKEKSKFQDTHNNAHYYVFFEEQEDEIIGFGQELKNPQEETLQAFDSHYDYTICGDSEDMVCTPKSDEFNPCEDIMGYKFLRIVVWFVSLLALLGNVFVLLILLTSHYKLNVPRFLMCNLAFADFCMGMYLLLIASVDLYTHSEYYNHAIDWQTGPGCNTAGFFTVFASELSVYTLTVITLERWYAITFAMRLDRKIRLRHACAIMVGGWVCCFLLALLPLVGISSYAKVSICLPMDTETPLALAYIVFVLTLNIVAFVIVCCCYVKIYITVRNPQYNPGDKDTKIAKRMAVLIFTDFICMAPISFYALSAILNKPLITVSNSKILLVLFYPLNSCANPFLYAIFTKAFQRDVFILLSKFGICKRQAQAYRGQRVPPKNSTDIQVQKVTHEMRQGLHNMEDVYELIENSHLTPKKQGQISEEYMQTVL
Text: NIH Chemical Genomics Center [NCGC]
NIH Molecular Libraries Screening Centers Network [MLSCN]
PI Name: Dr. Marvin Gershengorn, NIH
Confirmation of Thyroid Stimulating Hormone Receptor Agonists
TSH is an alpha/beta heterodimeric glycoprotein hormone secreted from the anterior pituitary gland which belongs to the glycoprotein hormone family. The actions of TSH are mediated by a seven-transmembrane receptor, which upon TSH binding couples preferentially to the G-alpha (s) protein (Gs), resulting in activation of adenylate cyclase and increase in cyclic adenosine 3', 5' monophosphate (cAMP). The TSH receptor (THSR) is mainly expressed in thyroid follicular cells and regulates their growth and function. Recombinant TSH is used to activate TSHR in patients with thyroid cancer receiving thyroid hormone suppression therapy and to screen for residual tumor after surgery, but it is expensive and must be administered intramuscularly. An orally active small molecule TSHR agonist would serve as an invaluable research tool for studying TSHR pharmacology and physiology, and would have multiple advantages in therapeutic settings. However, no selective small molecule agonist of the TSH receptor exists, and no small molecule screen for TSHR agonists has ever been reported.
A confirmatory assay of putative TSHR agonists was conducted on a different TSHR transfected HEK 293 cell line, using an orthogonal detection technology to measure cAMP stimulation: antibody-based Homogeneous Time Resolved Fluorescence (HTRF).
NCGC Assay Protocol Summary:
Homogeneous Time Resolved Fluorescence (HTRF) cAMP Assay. HEK 293 cells stably transfected with a vector containing the TSHR and maintained under hygromycin selection were obtained from the laboratory of Dr. Marvin Gershengorn. Compounds were assayed using a HTRF cAMP detection kit (Cisbio) on the TSHR transfected cell line. Briefly, 750 cells were plated in 2.5 ul/well of complete media (DMEM containing 10 % FCS, and 100 uM RO 20-1724) in 1536 well solid bottom white plates and 23 nl/well compound in DMSO solution or controls was added. Following 30 minute incubation at room temperature, 2.5 ul/well of labeled d2 cAMP and 2.5 ul/well of anti-cAMP antibody (both diluted 1:20 in lysis buffer) were added to each well using a flying reagent dispenser (Aurora Discovery, San Diego) . Plates were measured using the Envision plate reader (PerkinElmer, Boston, MA) with excitation at 330 nm and emissions of 615 nm and 660 nm.
Keywords: Thyroid-stimulating hormone TSH, TSHR, TSHR agonist, quantitative high throughput screening, qHTS, HTS, probe identification, CNG, cAMP, cyclic nucleotide gated ion channel PubChem
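For activation in this document: HEK 293 cells stably expressing human TSHR with RO 20-1724 phosphodiesterase inhibitor.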
Potency is read from the fitted curve at half-maximal effect.

Which Potency does the source give for `O=C1c2ccccc2N2C(=O)c3ccccc3C2N1Cc1ccco1` (stereo not given) here?
The Potency was “inactive”.

How did the activation turn out when `CN(Cc1ccco1)C(=O)Cn1c(=O)oc2cc(S(=O)(=O)NCc3ccccc3)ccc21` was run?
Its activation is 0.961% [at 0.00035 µM] (inactive).

Which Potency does the source give for `COc1cccc(-c2nc(SC)nc3sc(C(=O)NC(C)(C)C)c(N)c23)c1` here?
Its Potency is “inactive”.

For `COc1ccc(C2Nc3ccccc3C(=O)N2Cc2ccco2)cc1COc1ccccc1F` (stereo not given), which Potency is on record?
The Potency was “inactive”.

`COc1ccc(C2Nc3ccc(NC(=O)CO)cc3C(=O)N2Cc2cccc(Cl)c2)cc1COc1ccc(NC(C)=O)cc1` (stereo not given) was tested. Which Potency did it give?
Its Potency is 5.62 µM (active).

How did the activation turn out when `CCN(c1ccccc1)S(=O)(=O)c1ccc(Oc2ccc(-n3ccnc3)cc2)nc1` was run?
The activation was 0.254% [at 0.00035 µM] (inactive).

For `CCOC(=O)N1CCC(NC(=O)c2ccc(CNS(=O)(=O)c3ccc(F)cc3)cc2)CC1`, which activation is on record?
The activation was 0.984% [at 0.00035 µM] (inactive).

How did the activation turn out when `COc1cccc(C(c2nnnn2Cc2ccccc2)N2CCN(C(=O)c3ccco3)CC2)c1OC` (stereo not given) was run?
Its activation is 0.497% [at 0.00035 µM] (inactive).

Which activation does the source give for `CCOC(=O)CCc1c(C)nc2c(c(C)nn2C(C)(C)C)c1C` here?
Its activation is 0.0158% [at 0.00035 µM] (inactive).

Which Potency does the source give for `O=C(COC(=O)C12CC3CC(CC(Cl)(C3)C1)C2)NCc1ccco1` here?
Its Potency is 14.1 µM (active).

For `COc1cccc(OCc2cc(C3Nc4ccccc4C(=O)N3c3ccccc3)ccc2OC)c1` (stereo not given), which Potency is on record?
Its Potency is “inactive”.

Which Potency does the source give for `Cc1ccccc1N1C(=O)c2ccccc2N2C(=O)c3ccccc3C12` (stereo not given) here?
Its Potency is “inactive”.

How did the Potency turn out when `COc1cc(C2Nc3ccccc3C(=O)N2Cc2ccccc2)ccc1OCc1ccccc1` (stereo not given) was run?
Its Potency is “inactive”.

`CCCN1C(=O)c2ccccc2NC1c1ccc(OC)c(COc2cccc(C)c2C)c1` (stereo not given) was tested. Which Potency did it give?
The Potency was “inactive”.

Which activation does the source give for `O=C(CN(Cc1ccccc1Cl)C(=O)Cn1nnc(-c2cccs2)n1)NCC1CCCO1` (stereo not given) here?
The activation was 0.671% [at 0.00035 µM] (inactive).

How did the Potency turn out when `COc1ccc2c(c1OC)C(=O)N1c3ccccc3C(=O)N(c3ccc(F)cc3)C21` (stereo not given) was run?
Its Potency is “inactive”.

`CCSCCOC(=O)C1=C(C)N(C)C(=O)NC1c1cc(OC)ccc1OC` (stereo not given) was tested. Which activation did it give?
The activation was 1.56% [at 0.00035 µM] (inactive).

With `CC1=CCC2C(=O)N(c3ccc(Br)cc3C)C(=O)C2C1` (stereo not given) as the compound, how does the activation read?
The activation was 0.113% [at 0.00035 µM] (inactive).

`CCCN1C(=O)c2ccccc2NC1c1ccc(OC)c(COc2ccc([N+](=O)[O-])cc2)c1` (stereo not given) was tested. Which Potency did it give?
The Potency was “inactive”.

With `COc1ccc(C2Nc3ccccc3C(=O)N2Cc2ccccc2)cc1COc1ccc(NC(=O)c2ccccc2)cc1` (stereo not given) as the compound, how does the Potency read?
The Potency was “inactive”.

With `COc1ccc(C2Nc3ccccc3C(=O)N2Cc2ccccc2)cc1Cn1nnc2ccccc21` (stereo not given) as the compound, how does the Potency read?
The Potency was “inactive”.

With `COc1ccc(CN(Cc2ccccc2)C(=O)CN2CCN(C)CC2)cc1COc1ccc(NC(C)=O)cc1` as the compound, how does the Potency read?
Its Potency is “inactive”.

Which Potency does the source give for `COc1ccc(C2Nc3ccccc3C(=O)N2Cc2ccc(C(C)(C)C)cc2)cc1COc1ccc(NC(C)=O)cc1` (stereo not given) here?
Its Potency is “inactive”.

How did the activation turn out when `CCOC(=O)c1cnc(-n2nc(C)cc2C)nc1-n1nc(C)cc1C` was run?
Its activation is -0.245% [at 0.00035 µM] (inactive).

Which activation does the source give for `COC(=O)CNC(=O)C12CC3(C)CC(C)(CC(C)(C3)C1)C2` here?
Its activation is 0.274% [at 0.00035 µM] (inactive).

With `COc1ccc(C2Nc3ccccc3C(=O)N2c2ccccc2)cc1COc1ccccn1` (stereo not given) as the compound, how does the Potency read?
The Potency was “inactive”.

With `COc1ccc(C2Nc3ccccc3C(=O)N2c2ccc(C)cc2)cc1Cn1cc([N+](=O)[O-])cn1` (stereo not given) as the compound, how does the Potency read?
The Potency was “inactive”.

`O=c1c2c(-c3ccccc3)csc2ncn1/N=C/c1cn(-c2ccccc2)nc1-c1cccs1` was tested. Which Potency did it give?
The Potency was “inactive”.

How did the activation turn out when `O=C(c1cc(-c2cccs2)on1)N1CCCc2ccccc21` was run?
Its activation is 0.238% [at 0.00035 µM] (inactive).

With `COc1ccc(CN2C(=O)N(c3ccccc3)C(=O)C2c2ccccc2)cc1COc1ccc(NC(C)=O)cc1` (stereo not given) as the compound, how does the Potency read?
Its Potency is “inactive”.

`O=C1c2ccccc2NC(c2cccc(F)c2)N1Cc1ccco1` (stereo not given) was tested. Which Potency did it give?
Its Potency is “inactive”.

`Cc1ccc(N(CC(=O)NCc2ccco2)S(=O)(=O)c2ccccc2)cc1` was tested. Which activation did it give?
Its activation is 0.48% [at 0.00035 µM] (inactive).

`CC1(C)c2ccccc2N2CC(=O)NC21/C=C/c1ccco1` (stereo not given) was tested. Which activation did it give?
Its activation is 1.29% [at 0.00035 µM] (inactive).

`COc1ccc(CN(Cc2ccccc2)C(=O)c2ccccc2N)cc1COc1ccc(NC(C)=O)cc1` was tested. Which Potency did it give?
Its Potency is 25.1 µM (active).

With `COc1ccc(O)c(C2Nc3ccccc3C(=O)N2Cc2ccccc2)c1` (stereo not given) as the compound, how does the Potency read?
Its Potency is “inactive”.

`COc1cc(OC)cc(-c2nnc(SCC(=O)N(C(C)C)C(C)C)o2)c1` was tested. Which activation did it give?
Its activation is 0.0275% [at 0.00035 µM] (inactive).

Which activation does the source give for `CCC(C)(C)n1nnnc1CN(Cc1ccco1)Cc1cc2cc3c(cc2[nH]c1=O)OCO3` here?
Its activation is 0.108% [at 0.00035 µM] (inactive).

`O=C1c2ccccc2NC(c2cc(Br)c3c(c2)OCO3)N1Cc1ccco1` (stereo not given) was tested. Which Potency did it give?
Its Potency is “inactive”.

With `COc1ccc(C2Nc3ccccc3C(=O)N2Cc2ccccc2)cc1COc1ccccc1OC` (stereo not given) as the compound, how does the Potency read?
The Potency was “inactive”.

For `COc1ccc(C2Nc3ccccc3C(=O)N2Cc2ccccc2)cc1Oc1ccc(NC(C)=O)cc1` (stereo not given), which Potency is on record?
Its Potency is “inactive”.
